SKKanGAS inh: inhibitors of SKKanGAS S. pyogenes growth in kanamycin (SK-promoter or general growth effect) | actives 1.3% (n = 300,000) | inhibition, % at 7.5 µM | BacTiter-Glo, 6 h;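 active means mean replicate score, as percent of positive control median, at least 50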;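 further: strain carries kanamycin resistance gene driven by streptokinase promoter and grows in 40 µg/ml kanamycin; loss of luminescence reflects streptokinase promoter inhibition or plain growth inhibition; 0% = median of DMSO wells and 100% = positive control at its reference dose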
TIM10 inh: inhibits growth of TIM10 yeast strain; S. cerevisiae TIM10 strain growth, BacTiter-Glo luminescence, 24 h; inhibition, % at 10 µM; actives 1.4% (n = 330,000); AID 463195;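 active means inhibition of 40% or more at the single tested concentration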;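 further: wild-type TIM10 isogenic control strain grown at permissive 25 °C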
tim10-1 inh: inhibits growth of tim10-1 mutant yeast | actives 2.2% (n = 330,000) | inhibition, % at 20 µM | S. cerevisiae tim10-1 ts strain growth, BacTiter-Glo, 24 h;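 active means inhibition of at least 40%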;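 further: mutant grown at 25 °C; 0% = DMSO wells with yeast and 100% = wells holding no yeast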
tim23-1 inh: tim23-1 yeast growth inhibition. inhibition, % at 20 µM. AID 463212. S. cerevisiae tim23-1 growth, BacTiter-Glo luminescence, 24 h. actives 1.3% (n = 330,000);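 active means growth inhibition of the mutant yeast at or above 50%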;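 further: temperature-sensitive mutant grown at 25 °C; plate controls were DMSO-treated mutant yeast for no effect and medium wells lacking yeast for full effect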
PfHsp90 set2: reduces growth (ATP signal) of yeast expressing P. falciparum Hsp90; inhibition, % at 9.4 µM; actives 0.32% (n = 310,000); S. cerevisiae expressing PfHsp90, BacTiter-Glo ATP, 48 h; yeast lacking PDR1 and PDR3 efflux regulators; AID 504621;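 active means every replicate shows inhibition above about 80%, whatever the replicate mean, limit read from the data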;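 further: 0% = DMSO neutral controls and 100% = 20 µM radicicol positive controls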
tim23-1 conf: tim23-1 yeast growth inhibition, confirmed; shares compounds with tim23-1 inh; S. cerevisiae tim23-1 growth, BacTiter-Glo luminescence, 24 h; inhibition, % at 20 µM; actives 83% (n = 4,400);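 active means inhibition above about 39% in either of two replicate wells at 20 µM, limit read from the data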;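 further: temperature-sensitive tim23-1 mutant grown at 25 °C; 0% = DMSO wells with yeast and 100% = medium wells without yeast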
Active calls of the source: *. Only some compounds are listed: those with a hit (about 4.4% of all), similar ones and a draw of the others.

`COc1ccc(N2C(=O)CC(N(C)CCc3ccc(OC)c(OC)c3)C2=O)cc1` (stereo unspecified) gave SKKanGAS inh -3, TIM10 inh 27, tim10-1 inh 32, tim23-1 inh 25 and PfHsp90 set2 -28.
`CC1CCCCC1NC(=S)NC(=O)c1cccs1` (stereo unspecified) gave SKKanGAS inh 26, TIM10 inh 39, tim10-1 inh 25, tim23-1 inh 52*, PfHsp90 set2 -15 and tim23-1 conf 54*.
`FC(F)(F)c1ccccc1/C=N/n1c(COc2ccccc2)n[nH]c1=S` gave SKKanGAS inh 8, TIM10 inh 24, tim10-1 inh 26, tim23-1 inh 50*, PfHsp90 set2 20 and tim23-1 conf 37.
Screening O=C(Nc1ccc(Cl)cc1)c1cccs1 returned SKKanGAS inh 3, TIM10 inh 37, tim10-1 inh -5, tim23-1 inh 61*, PfHsp90 set2 -3 and tim23-1 conf 59*.
`Cc1cc2oc(=O)cc(-c3ccccc3)c2c(C)c1-c1ccc(CO)cc1` gave TIM10 inh -4, tim10-1 inh 14, tim23-1 inh 54*, PfHsp90 set2 -36 and tim23-1 conf 33.
Screening c1ccc(-c2nc(NCc3cccs3)c3ccccc3n2)cc1 returned SKKanGAS inh 16, TIM10 inh 28, tim10-1 inh -4, tim23-1 inh 51*, PfHsp90 set2 43 and tim23-1 conf 46*.
CN1CCc2c(sc(NC(=O)c3cc(Cl)sc3Cl)c2C(N)=O)C1 was read as SKKanGAS inh 1, TIM10 inh 12, tim10-1 inh 39 and tim23-1 inh 28.
For Cc1ccccc1C(=O)Oc1cccc2c(O)cccc12 the results were SKKanGAS inh 9, TIM10 inh 30, tim10-1 inh 28, tim23-1 inh 72*, PfHsp90 set2 -15 and tim23-1 conf 49*.
Screening Cc1cccc(NC(=O)c2cc3ccccc3o2)c1 returned SKKanGAS inh -18, TIM10 inh 25, tim10-1 inh -30, tim23-1 inh 54*, PfHsp90 set2 16 and tim23-1 conf 41*.
For Cc1ccc(C(=O)C2CC2)cc1C the results were PfHsp90 set2 1.
For Cc1ccc(SCC(=O)OCC(=O)N(CCC#N)c2ccccc2)cc1 the results were TIM10 inh 6, tim10-1 inh 19, tim23-1 inh 24 and PfHsp90 set2 -24.
Screening Nc1ccc(/C=C/C(=O)c2ccco2)cc1 returned SKKanGAS inh -1, TIM10 inh 11, tim10-1 inh 15, tim23-1 inh 33 and PfHsp90 set2 -5.
Screening CC(C)CN=Cc1c(O)c([N+](=O)[O-])cc2oc3c(c12)CCCC3 returned SKKanGAS inh -8, TIM10 inh 40, tim10-1 inh 37, tim23-1 inh 66*, PfHsp90 set2 -12 and tim23-1 conf 1.
COc1ccc(OC)c2c1sc(=NC(=O)C(C)C)n2C was read as SKKanGAS inh 3, TIM10 inh 24, tim10-1 inh 31, tim23-1 inh 53*, PfHsp90 set2 8 and tim23-1 conf 47*.
O=C(Nc1ccc(F)c([N+](=O)[O-])c1)c1cccs1 was read as SKKanGAS inh -3, TIM10 inh 8, tim10-1 inh -15, tim23-1 inh 53*, PfHsp90 set2 3 and tim23-1 conf 49*.
Screening O=C(c1ccco1)N1CCN(c2c([N+](=O)[O-])nn(-c3cccc(Cl)c3)[n+]2[O-])CC1 returned SKKanGAS inh -1, TIM10 inh 34, tim10-1 inh 15, tim23-1 inh 21 and PfHsp90 set2 12.
CN(C)CCCN(C(=O)c1ccc(Br)s1)c1nc2cc3c(cc2s1)OCO3 was read as SKKanGAS inh 6, TIM10 inh 2, tim10-1 inh 27, tim23-1 inh 23 and PfHsp90 set2 20.
O=C(Nc1cccc(N=Cc2cc(Cl)cc(Br)c2O)c1)c1ccco1 was read as SKKanGAS inh 9, TIM10 inh 12, tim10-1 inh 20, tim23-1 inh 78*, PfHsp90 set2 43 and tim23-1 conf 90*.
C=CCN(C)CC/C=C1\c2ccccc2CSc2ccccc21 was read as SKKanGAS inh 2, TIM10 inh 10, tim10-1 inh 38, tim23-1 inh 18 and PfHsp90 set2 29.
`Cc1ccc2nc(-c3cc(-c4ccccc4)no3)cn2c1` gave SKKanGAS inh -10, TIM10 inh 30, tim10-1 inh 3, tim23-1 inh 55*, PfHsp90 set2 0 and tim23-1 conf 47*.
C=CCNC(=O)c1ccc(Cn2cc(C(F)(F)F)ccc2=O)cc1 was read as SKKanGAS inh -1, TIM10 inh 5, tim10-1 inh 1, tim23-1 inh 7 and PfHsp90 set2 -7.
`COc1ccccc1C(=O)Nc1nnc(-c2ccc3c(c2)CCCC3)o1` gave SKKanGAS inh 58*, TIM10 inh 39, tim10-1 inh 25, tim23-1 inh 52*, PfHsp90 set2 -43 and tim23-1 conf 56*.
Screening CCCCCc1ccc(OCCCC[n+]2cccc(C)c2)c(CCCCC)c1 returned SKKanGAS inh -4, TIM10 inh -73, tim10-1 inh 31, tim23-1 inh 49 and PfHsp90 set2 -23.
`CC1CCc2c(c3ccccc3n2C(=O)CCl)C1` (stereo unspecified) gave SKKanGAS inh -5, TIM10 inh 31, tim10-1 inh 39, tim23-1 inh 69*, PfHsp90 set2 10 and tim23-1 conf 56*.
`NC(=S)NN=C1c2ccccc2-c2ccccc21` gave SKKanGAS inh 4, TIM10 inh 40, tim10-1 inh 36, tim23-1 inh 57*, PfHsp90 set2 -18 and tim23-1 conf 46*.
`COc1ccc(C2CC(=O)Oc3c(C(C)C)ccc(C)c32)cc1` (stereo unspecified) gave TIM10 inh -2, tim10-1 inh 21, tim23-1 inh 54*, PfHsp90 set2 3 and tim23-1 conf 42*.
For C[C@@H]1COC(=O)[C@@H](Cc2ccc(F)cc2)C/C=C\C[C@@H](CC(=O)N[C@H](CO)Cc2ccccc2)C(=O)N1 the results were TIM10 inh 11, tim10-1 inh -8, tim23-1 inh -13 and PfHsp90 set2 20.
Screening O=C(Nc1nc2ccccc2s1)C1CCCN1S(=O)(=O)c1ccc(Cl)cc1 (stereo unspecified) returned SKKanGAS inh 34, TIM10 inh 7, tim10-1 inh 40, tim23-1 inh 55* and tim23-1 conf 50*.
Screening CCCN1CCN(CC(O)COC(c2ccc(OC)cc2)c2ccc(OC)cc2)CC1 (stereo unspecified) returned SKKanGAS inh 6 and PfHsp90 set2 20.
Screening CCC(=O)N/C(N)=N/c1nc(C)c2cc(C)c(C)cc2n1 returned SKKanGAS inh 5, TIM10 inh 39, tim10-1 inh 22 and tim23-1 inh 34.

Source: PubChem BioAssay
